BAZ2B inh: BAZ2B (human) inhibition; Q9UIF8; AlphaScreen BAZ2B-H3K14Ac peptide displacement; Potency, µM (top dose mostly 114 µM), for the others: at the top dose activity change, negative = inhibition, actives largely listed as inhibitors; 4.4% of 360,000 active; also: % is scaled to controls: 0 for no effect and ±100 for the full control effect; nearly all actives have a fitted effect of over 60% in size
Target sequence (Q9UIF8 whole entry, looked up): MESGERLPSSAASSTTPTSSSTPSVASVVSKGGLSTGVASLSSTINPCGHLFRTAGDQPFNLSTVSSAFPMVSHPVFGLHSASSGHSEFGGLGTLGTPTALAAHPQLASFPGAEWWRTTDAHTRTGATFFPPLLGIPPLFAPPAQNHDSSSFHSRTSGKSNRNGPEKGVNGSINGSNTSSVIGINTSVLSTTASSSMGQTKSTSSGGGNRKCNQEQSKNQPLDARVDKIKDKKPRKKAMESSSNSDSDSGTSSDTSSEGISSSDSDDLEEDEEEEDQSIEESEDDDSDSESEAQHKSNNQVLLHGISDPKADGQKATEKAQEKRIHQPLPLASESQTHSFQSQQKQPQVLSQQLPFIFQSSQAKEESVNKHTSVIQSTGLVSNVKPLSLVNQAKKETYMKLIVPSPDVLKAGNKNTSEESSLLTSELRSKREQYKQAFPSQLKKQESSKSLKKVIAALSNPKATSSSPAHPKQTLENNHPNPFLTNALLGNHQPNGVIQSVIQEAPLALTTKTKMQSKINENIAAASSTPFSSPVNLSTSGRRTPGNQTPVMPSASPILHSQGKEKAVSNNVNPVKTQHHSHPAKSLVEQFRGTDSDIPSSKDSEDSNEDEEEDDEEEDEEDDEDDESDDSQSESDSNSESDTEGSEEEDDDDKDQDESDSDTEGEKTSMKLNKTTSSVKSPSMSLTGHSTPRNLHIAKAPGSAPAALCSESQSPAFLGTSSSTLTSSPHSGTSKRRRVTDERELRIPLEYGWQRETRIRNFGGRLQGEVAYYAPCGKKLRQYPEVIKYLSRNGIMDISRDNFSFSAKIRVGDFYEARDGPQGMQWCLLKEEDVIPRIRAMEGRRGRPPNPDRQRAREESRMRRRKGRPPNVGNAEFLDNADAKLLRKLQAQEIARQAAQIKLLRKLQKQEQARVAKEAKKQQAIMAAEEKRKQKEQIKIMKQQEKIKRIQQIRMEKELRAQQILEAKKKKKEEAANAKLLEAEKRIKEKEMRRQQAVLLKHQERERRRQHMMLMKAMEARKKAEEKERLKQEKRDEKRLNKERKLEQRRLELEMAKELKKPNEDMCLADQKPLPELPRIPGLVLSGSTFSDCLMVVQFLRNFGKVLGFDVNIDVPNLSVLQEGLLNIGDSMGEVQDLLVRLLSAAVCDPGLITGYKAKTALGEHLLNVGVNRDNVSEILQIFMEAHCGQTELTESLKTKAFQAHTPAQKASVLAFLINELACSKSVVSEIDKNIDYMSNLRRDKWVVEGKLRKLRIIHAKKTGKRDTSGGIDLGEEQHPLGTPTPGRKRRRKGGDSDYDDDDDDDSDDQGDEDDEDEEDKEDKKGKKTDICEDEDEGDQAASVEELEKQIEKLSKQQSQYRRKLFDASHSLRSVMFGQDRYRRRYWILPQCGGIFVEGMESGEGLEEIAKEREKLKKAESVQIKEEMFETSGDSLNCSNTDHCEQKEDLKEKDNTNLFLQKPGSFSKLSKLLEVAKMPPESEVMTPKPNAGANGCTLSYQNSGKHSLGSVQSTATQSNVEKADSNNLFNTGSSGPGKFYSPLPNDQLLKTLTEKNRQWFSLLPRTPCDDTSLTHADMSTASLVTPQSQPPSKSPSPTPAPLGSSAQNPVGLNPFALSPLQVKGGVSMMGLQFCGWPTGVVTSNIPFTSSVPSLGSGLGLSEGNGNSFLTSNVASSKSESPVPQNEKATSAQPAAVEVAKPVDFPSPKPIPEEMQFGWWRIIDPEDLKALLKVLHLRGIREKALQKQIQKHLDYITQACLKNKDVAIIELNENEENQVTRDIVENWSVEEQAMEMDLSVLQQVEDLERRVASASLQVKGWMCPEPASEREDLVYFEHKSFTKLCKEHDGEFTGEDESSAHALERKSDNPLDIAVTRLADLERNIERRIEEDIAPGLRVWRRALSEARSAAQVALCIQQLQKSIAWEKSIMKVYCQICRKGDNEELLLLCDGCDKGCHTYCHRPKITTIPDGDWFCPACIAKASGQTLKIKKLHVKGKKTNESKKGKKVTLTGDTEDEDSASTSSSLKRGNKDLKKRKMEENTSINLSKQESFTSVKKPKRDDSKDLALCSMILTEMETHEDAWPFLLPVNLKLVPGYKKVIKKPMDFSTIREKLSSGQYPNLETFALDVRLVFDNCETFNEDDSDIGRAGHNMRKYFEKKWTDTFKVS
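Protein-peptide AlphaScreen: BAZ2B 50 nM, b-H3K14Ac 50 nM, 1x PBS pH 7.4 + 0.01% Tween-20. Preincubation 30 min RT; cpd 30 min RT (top 110 uM); beads 20 min RT, light-protected.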
HP1b binding inh: blocks HP1-beta chromodomain binding to methylated histone tails. Potency, µM (top dose mostly 114 µM), for inactives: at the top dose activity change, negative = inhibition, hits mostly inhibitors. 0.56% of 390,000 active. AlphaScreen HP1-beta / biotin-H3K9me3 peptide binding. P83916. AID 540317; also: nearly all actives have a fitted effect of over 70% in size
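Compound inhibition of the preformed complex between 50 nM HP1-beta and 50 nM biotinylated H3K9me3 peptide was read by AlphaScreen. Buffer was PBS pH 7.4 with 0.01% Tween-20. Incubations ran 30 min at room temperature, with 10 ug/mL donor/acceptor beads.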
JMJD2A Tudor: blocks the human JMJD2A Tudor domain | O75164 | Potency, µM (top dose mostly 114 µM), for inactives: at the highest dose activity change, negative = inhibition, usual class: inhibitors | AlphaScreen JMJD2A-Tudor / H3K4me3 peptide binding | 4.4% of 390,000 active; also: % is scaled to controls: 0 for no effect and ±100 for the full control effect; nearly all actives have a fitted effect of over 50% in size
G9a block: blocks human histone lysine methyltransferase G9a. Q96KQ7. G9a H3K9 monomethylation, AlphaScreen, 2 h. Potency, µM (doses to about 102 µM), inactives show top-dose activity, negative = inhibition, most hits filed as inhibitors. 8.8% of 350,000 active; also: % is scaled to controls: 0 for no effect and ±100 for the full control effect; nearly all actives have a fitted effect of over 75% in size
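G9a (20 nM) preincubated 15 min RT with compounds, then 500 nM biotinylated H3K9 peptide and 20 uM SAM added; 2 h RT reaction. Monomethyl-H3K9 product detected by AlphaScreen with anti-H3K9me1 antibody, streptavidin donor and anti-rabbit IgG acceptor beads.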
Sfp PPTase inh: blocks B. subtilis Sfp PPTase activity; Biochemical Sfp PPTase activity, qHTS; Potency, µM, for inactives: largest response in the series, negative = inhibition, usual class: inhibitors; 3.5% of 310,000 active;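 also: the enzyme is Sfp with the accession as filed and its product quenches rhodamine fluorescence; 0% = enzyme reaction without inhibitor and -100% = no enzyme wells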
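Step 1, compound plus 15 nM Sfp-PPTase, 15 min, room temperature. Step 2, add rhodamine-CoA (5 uM) and BHQ-2-YbbR (12.5 uM). Step 3, read 525/598 nm fluorescence at 0 and 30 min.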
Active calls of the source: *; u = inconclusive; x = no result shown; ! = not confirmed by another sample; [ ] = remark or other dose. Most compounds without a hit are left out; they make up all but 12% or so of the library. Calls follow the shape of the dose curve; as a rule, active = well fitted curve in the direction sought with a large enough effect; inconclusive = small, poorly fitted or top-dose-only effect, or another doubt; inactive = no such curve, though single readings can be large; an effect the other way counts as inactive or inconclusive. Potency is read from the fitted curve at half-maximal effect.

SMILES | BAZ2B inh | HP1b binding inh | JMJD2A Tudor | G9a block | Sfp PPTase inh
CCOc1ccc(N(CC)S(=O)(=O)N2CCCC(C(=O)Nc3ccc(OC)c(OC)c3)C2)cc1 (stereo unspecified) | u | u | -27% | -40%[59 µM] | x
CCOc1cc(CNC(=O)C(NS(=O)(=O)c2cccs2)C(C)C)cc(OCC)c1OCC (stereo unspecified) | -12% | -8% | -25% | 5%[59 µM] | x
CCOC(=O)CS(=O)(=O)c1nc(-c2ccccc2)cc(C(F)(F)F)n1 | -12% | 46% | -12% | 35µM* | 50µM*
COc1cc(O)c(C(CCN2CCOCC2)c2ccc(N(C)C)cc2)c(OC)c1 (stereo unspecified) | 35µM* | u | 45µM* | u | 15%
COc1ccc(N2CCN(C(=O)C3CCCN(S(=O)(=O)c4c(C)noc4C)C3)CC2)cc1 (stereo unspecified) | u | -10% | -33% | 32µM* | 7%
C=CCNC(=O)C(C#N)c1nc2ccccc2nc1N1CCCCCC1 (stereo unspecified) | u | 28% | -36% | u | -4%
O=C(Cn1c(NCCCO)nc2ccccc21)c1ccc(Cl)cc1Cl | -31% | -2% | -25% | 79µM* | -14%
CCCCn1c(=O)c2oc3ccccc3c2n(CC(=O)Nc2ccc(CC)cc2)c1=O | -6% | -1% | -19% | 1%[59 µM] | x
CCCCCCC(=O)Nc1nc(C)c(-c2csc(Nc3cc(OC)ccc3OC)n2)s1 | u | -13% | 50µM* | u | 11%
Cc1ccc(Cl)c2c1=NC(=O)C=2c1[nH]c(=S)[nH]c1O | u | u | -26% | 7.9µM* | 40µM*
Nc1ccc(C(=O)N2CCN(S(=O)(=O)c3ccc4c(c3)OCCO4)CC2)cc1[N+](=O)[O-] | -18% | -4% | -21% | x | 14%
CCCC(=O)NC(=S)c1c(C)n(C)n(-c2ccccc2)c1=O | -4% | 23% | -19% | 45µM* | -28%
COc1ccc(CC(=O)Nc2nc(-c3ccc(OC)c(OC)c3)cs2)cc1OC | u | -20% | u | -17% | -12%
CCCC[C@@H](CN[C@H](C)CNC)NCC1CCC(C(C)(C)C)CC1 (stereo partly specified) | -33% | 10% | u | u | 21%
CC12CCC=CC1C(c1ccc(/C=C/c3ccccc3)cc1F)N(Cc1ccccc1)C2=O (stereo unspecified) | x | 14% | -19% | x | -21%
CC(C)(C)[Si](C)(C)c1c2c(nc3ccc(OCc4ccccc4)cc13)-c1cccc(=O)n1C2 | x | x | x | x | 56µM*
Cc1ccc(C#CC2C=CC(Oc3ccc4c(c3)OCO4)C(CO)O2)c(C)c1 (stereo unspecified) | x | x | x | x | 29%
Cc1ccc(N=Cc2c(O)c3ccccc3oc2=O)cc1F | -16% | 22% | -10% | 35µM* | 8%
O=[N+]([O-])c1ccc(O)c2ncccc12 | 3.5µM* | -4% | 22µM* | u | -25%
O=C(O)c1ccc2c(c1)C(=O)N([C@H](Cc1ccccc1)C(=O)O)C2=O | 79µM* | x | -28% | 4%[12.7 µM] | -2%
COc1ccc(N2CCN(CC(=O)Nc3c(C)cc(C)cc3C)CC2)cc1 | -26% | 5% | -27% | 40µM* | 13%
COC(=O)c1sccc1S(=O)(=O)N(CC(=O)NCc1ccc(F)cc1)c1ccc(C)c(C)c1 | -4% | 11% | -29% | 25%[59 µM] | x
CCOC(=O)C1=CN(CC2CCCO2)C=C(C(=O)OCC)C1c1ccccc1C(F)(F)F (stereo unspecified) | 47% | 201% | 20% | 117%[59 µM] | 40µM*
O=C(Nc1ccc(C(=O)O)cc1)/C(=C\c1ccco1)NC(=O)c1ccccc1 | -26% | 29% | -13% | x | 20µM*
O=C(NC(=S)Nc1ccc(N2CCOCC2)cc1)c1cccc([N+](=O)[O-])c1 | -21% | -13% | -4% | u | -19%
SMILES | BAZ2B inh | HP1b binding inh | JMJD2A Tudor | G9a block | Sfp PPTase inh
O=C1c2cccc3cccc(c23)C(=O)N1c1ccc(O)cc1 | 79µM* | 24% | -25% | -14% | 50µM*
CCN(CCNC(=O)c1cccc(N2CCCC2=O)c1)c1ccccc1 | -27% | 14% | -11% | 50µM* | 21%
CC(=O)C1=NN(c2ccccc2)C(c2ccc3c(c2)OCO3)N1c1ccccc1 (stereo unspecified) | 33% | 111% | 42% | 108% | -5%
C=CCC1C=CCC(CC=C)N1C(=O)c1ccccc1[N+](=O)[O-] (stereo unspecified) | -34% | 20% | -6%[57.1 µM] | -10%[59 µM] | 17%
COc1ccc([N+](=O)[O-])cc1NC(=O)CCS(=O)(=O)c1ccc(Br)cc1 | 50µM* | u | 40µM* | 14µM* | 12%
CCCCNC(=O)Nc1ccccc1C(=O)NCCC | -3% | 25% | -9% | 17%[59 µM] | 7%
CCOc1ccc(C(=O)Nc2nnc(C(C)C)s2)cc1OCC | 4% | 2% | -8% | 10µM* | 89µM*
CC(/C=N/Nc1nncc(=O)[nH]1)=C\c1ccccc1 | -1% | 18% | -5% | -6% | 5%
Cc1sc(N/N=C/C=C/c2ccccc2)nc1-c1ccccc1 | -5% | 2% | -29% | 53%[12.7 µM] | -9%
Cc1[nH]c2ccc(F)cc2c1CCN(Cc1ccco1)C(=S)NC(C)(C)C | x | 18% | u | u | 2%
CN(C)N=C1c2cc(S(=O)(=O)N(C)C)ccc2-c2ccc(S(=O)(=O)N(C)C)cc21 | u | 4% | 3% | 63% | -2%
O=C1c2cccc(Sc3ccccc3)c2C(=O)c2c(Sc3ccccc3)cccc21 | 16µM* | 7.9µM* | 3.2µM* | 1µM* | -23%
CC(C)(C)c1ccc(C2/C(=C(\O)c3ccc4c(c3)OCCO4)C(=O)C(=O)N2CCCN2CCOCC2)cc1 (stereo unspecified) | -12% | 60% | -15% | 10% | 16%
COc1ccc(OC)c(CCNC(=O)c2cnn(-c3ccccc3)c2-n2cccc2)c1 | -39% | -2% | u | -8%[59 µM] | x
COc1cc(CN2CCSCC2)c([N+](=O)[O-])cc1OC | u | u | 2.2µM* | x | u
c1ccc(CN2CCC(N3CCN(Cc4ccc5c(c4)OCO5)CC3)CC2)cc1 | 1% | 10% | -2% | -9%[59 µM] | 0%
CCCCc1cc(=O)oc2c(CN(C)C)c(O)c(Cl)cc12 | 8% | -4% | 16µM* | -3%[12.7 µM] | u
COc1ccc(Nc2nc(NCC3CCCO3)c3ccccc3n2)c(OC)c1 (stereo unspecified) | u | -5% | u | 45µM* | 15%
Cc1ccc(N2CC(C(=O)OCC(=O)c3c(N)n(CC(C)C)c(=O)n(C)c3=O)CC2=O)cc1 (stereo unspecified) | 23% | 18% | -9% | 10%[2.33 µM] | x
CN1/C(=C\C(=O)c2cccs2)Sc2ccccc21 | 9% | 163% | 27% | 12% | 50µM*
O=C(NCc1ccccc1F)C1CCN(c2nn3cc(-c4ccc(F)cc4)nc3s2)CC1 | 1% | 32% | -1% | 9%[59 µM] | x
COc1ccc(NC2(c3ccc(Cl)cc3)C(=O)c3ccccc3C2=O)cc1 | 14µM* | 14µM* | 56µM* | 28µM* | 17%
COc1ccc(NC(=S)NC(NC(=O)c2cccc(Cl)c2)C(Cl)(Cl)Cl)c([N+](=O)[O-])c1 (stereo unspecified) | u | u | 22µM* | u | 16%
Cc1ccc(C)c(NC(=O)CCc2c(C)n(C)c3cc(-c4ccccc4C)nn3c2=O)c1 | 2% | 13%[57 µM] | -15% | 13%[59 µM] | x
COc1cccc(C2CNC3(CCCC(C)C3)c3[nH]c4ccccc4c32)c1OC (stereo unspecified) | 45µM* | 5% | u | u | -23%

Screening data: PubChem, National Center for Advancing Translational Sciences (NCATS)
